In the library only some 1.2% were active in any assay of this set; here they are far more common.
Avidin fluor – compound fluoresces at 488/530 nm on avidin beads; compound fluorescence 488/530 nm, flow cytometry; stronger effect = higher value; fluorescence (KMESF) at 10 µM; actives 0.38% (n = 220,000); in the data active = fluorescence above about 47
RGS7-Gao reg – modulates binding of RGS7 to human Galphao | P09471 | Multiplexed bead flow cytometry; actives lie on both sides | binding response (% of control), % at 10 µM | actives 0.35% (n = 220,000) | AID 1439; in the data active = binding response below about 49% or above about 150%; inconclusive = no clear call, values can overlap the other calls; inactive = in between;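 note: fluorescent Galphao held in activated GDP-AlF4 state binding bead-coupled RGS7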
RGS16-Gao HTS – RGS16-Galphao interaction regulator (human); O15492+P09471; bead-based flow cytometry RGS16-Galphao binding, fluorescence; actives lie on both sides; binding response (% of control), % at 10 µM; actives 0.38% (n = 220,000);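 note: Galphao activated by GDP with aluminum fluoride before binding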
Target sequence (O15492 whole entry, looked up): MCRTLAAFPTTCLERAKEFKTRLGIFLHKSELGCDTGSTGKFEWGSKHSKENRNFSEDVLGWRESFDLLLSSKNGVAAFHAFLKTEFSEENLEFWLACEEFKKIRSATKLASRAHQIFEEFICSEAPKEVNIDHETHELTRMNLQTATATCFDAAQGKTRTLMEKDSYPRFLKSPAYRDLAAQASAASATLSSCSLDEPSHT
Target sequence (P09471 whole entry, looked up): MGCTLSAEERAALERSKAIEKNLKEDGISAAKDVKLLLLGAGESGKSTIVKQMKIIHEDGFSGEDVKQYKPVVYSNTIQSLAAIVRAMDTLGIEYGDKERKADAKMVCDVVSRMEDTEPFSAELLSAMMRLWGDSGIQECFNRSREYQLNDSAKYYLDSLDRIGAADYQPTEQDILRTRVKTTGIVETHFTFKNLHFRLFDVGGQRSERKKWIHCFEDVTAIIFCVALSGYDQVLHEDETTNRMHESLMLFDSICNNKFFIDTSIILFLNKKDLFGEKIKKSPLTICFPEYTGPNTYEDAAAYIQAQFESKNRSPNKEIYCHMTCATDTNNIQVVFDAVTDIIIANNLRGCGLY
RGS8-Gao – regulators of human RGS8-Galphao interaction; multiplexed bead flow cytometry, RGS8-Galphao binding; actives lie on both sides; response (percent of control binding), % at 10 µM; actives 0.34% (n = 220,000); AID 1423; in the data active = response below about 60% or above about 140%; inactive = in between;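 note: Galphao activated as the GDP aluminium fluoride complex binding bead-coupled RGS8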
RGS4-Gao reg – modulates binding of RGS4 to human Galphao; Multiplexed bead flow cytometry; actives lie on both sides; binding response (% of control), % at 10 µM; actives 0.33% (n = 220,000); in the data active = binding response below about 49% or above about 150%; inactive = in between;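 note: fluorescent Galphao activated with aluminum fluoride binding bead-coupled RGS4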
GSH fluor – GSH bead compound fluorescence profile | fluorescence (KMESF) at 10 µM | actives 0.25% (n = 190,000) | GSH beads flow cytometry, compound fluorescence 488/530 nm; stronger effect = higher value; in the data active = fluorescence above about 89;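 note: glutathione beads carrying GST-tagged Bcl family fusion proteins plus one bare bead set; values are compound well signal with DMSO vehicle wells as background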
RGS-Gao – modulates binding between human RGS4 and Galphao; shares compounds with RGS16-Gao HTS; multiplexed bead flow cytometry, RGS–Galpha-o binding; RGS4–Galpha-o binding response, % at 10 µM; actives 99% (n = 1,600);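 note: fluorescently labeled Galpha-o bound to GDP with aluminium fluoride binding biotinylated RGS beads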
Biotin-avidin – biotin-avidin bead binding disruption counter-screen; inhibition, % at 10 µM; shares compounds with RGS16-Gao HTS; AID 1783; 1,700 tested, under 10 active; streptavidin beads, fluorescein-biotin binding, flow cytometry;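 active = inhibition above 50%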;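 note: median green fluorescence of gated singlet beads compared with DMSO control wells; 0% = DMSO wells and 100% = complete loss of bead fluorescence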
RGS8-Gao single – confirmation of regulators of human RGS8-Galphao interaction; actives 3% (n = 1,700); binding response (% of control), % at 10 µM; bead-based flow cytometry RGS8-Galphao binding, fluorescence; actives lie on both sides; shares compounds with RGS16-Gao HTS; in the data active = binding response below about 72% or above about 130%; inactive = in between;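 note: Galphao activated as GDP AlF4 complex before binding bead RGS8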
RGS7-Gao single – RGS7-Galphao interaction regulation, single point confirmation; shares compounds with RGS16-Gao HTS; bead-based flow cytometry RGS7-Galphao binding; actives lie on both sides; response (percent of control binding), % at 10 µM; actives 7.8% (n = 1,700); AID 1837; in the data active = response below about 75% or above about 130%; inactive = in between;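 note: fluorescent Galphao activated with GDP and aluminum fluoride binding bead-coupled RGS7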
RGS16-Gao single – confirmation of regulators of human RGS16-Galphao interaction; response (% of control binding), % at 10 µM; shares compounds with RGS16-Gao HTS; bead-based flow cytometry, RGS16-Galphao binding; actives lie on both sides; actives 4% (n = 1,700); in the data active = response below about 74% or above about 130%; inactive = in between;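 note: Galphao activated as the GDP aluminium fluoride complex binding bead-coupled RGS16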
RGS4-Gao single – RGS4-Galphao interaction regulation, single point confirmation; shares compounds with RGS16-Gao HTS; binding response (% of control), % at 10 µM; actives 4% (n = 1,700); AID 1840; RGS4-Galphao binding, multiplexed bead flow cytometry; actives lie on both sides; in the data active = binding response below about 74% or above about 130%; inactive = in between
RGS19-Gao single – confirmation of regulators of human RGS19-Galphao interaction | actives 5% (n = 1,700) | response (percent of control binding), % at 10 µM | bead-based flow cytometry RGS19-Galphao binding; actives lie on both sides | shares compounds with RGS16-Gao HTS; in the data active = response below about 50% or above about 160%; inactive = in between;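 note: 100% = no compound control and 0% = blank background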
Active calls of the source: *; ? = inconclusive; . = no result shown; [ ] = dose if it differs, or a comment. Unless noted, the rule behind the calls is not given here.

SMILES | Avidin fluor | RGS7-Gao reg | RGS16-Gao HTS | RGS8-Gao | RGS4-Gao reg | GSH fluor | RGS-Gao | Biotin-avidin | RGS8-Gao single | RGS7-Gao single | RGS16-Gao single | RGS4-Gao single | RGS19-Gao single
Cc1nn(-c2ccccc2)c2nc(-c3cccs3)cc(C(=O)NN)c12 | 82* | 198*[activator] | 102 | 96 | 115 | 11 | 115* | -1 | 102 | 103 | 100 | 102 | 108
CCOc1ccccc1N1CCN(C(=O)c2ccc3[nH]c4c(c3c2)CCCC4)CC1 | 3 | 81 | 24* | 74 | 84 | 16 | 84* | 0 | 100 | 100 | 99 | 100 | 93
c1ccc2[nH]c(CSc3ncnc4c3oc3ccccc34)nc2c1 | 24 | 103 | 107 | 99 | 101 | 15 | . | . | . | . | . | . | .
NNc1nc2ccc(F)cc2s1 | 8 | 89 | 0.3* | 78 | 92 | 9 | 92* | 3 | 101 | 94 | 102 | 100 | 108
CCn1c(Sc2nc(C)nc3scc(-c4cccs4)c23)n[nH]c1=O | . | . | . | . | . | 41 | . | 0 | 99 | 101 | 97 | 101 | 85
Cc1ccc(NCc2nnc(SCC(=O)O)n2Cc2ccccc2)cc1Cl | 10 | 104 | 102 | 99 | 102 | 11 | . | . | . | . | . | . | .
CC(C)(C)c1ccc(C(=O)O)c(C(=O)c2ccccc2)c1 | 6 | 99 | 102 | 100 | 97 | 18 | . | . | . | . | . | . | .
Cc1cccc(C(=O)NNC(=O)C2CCCO2)c1 (stereo not drawn) | -2 | 14* | 1.0* | 12* | 21* | 24 | . | 1 | 120 | 137*[activator] | 124 | 132*[activator] | 135
COc1ccc(-c2nc(C)sc2C)cc1 | 3 | 118 | 266 | 142*[activator] | 115 | 7 | 115* | -1 | 98 | 102 | 102 | 101 | 96
CCc1nnc(NC(=O)c2cc(S(=O)(=O)N3CCN(c4ccccc4)CC3)ccc2Cl)s1 | 14 | 100 | 101 | 101 | 104 | 61 | . | . | . | . | . | . | .
COCc1cc(C)nc(SCC(=O)Nc2ccc(C)c(C)c2)c1C#N | 2 | 99 | -63* | 102 | 100 | 57 | 100* | . | . | . | . | . | .
NC(=O)C1CCN(C2=C(NS(=O)(=O)c3ccccc3)C(=O)c3ccccc3C2=O)CC1 | 1 | ? | 16* | 19* | 26* | . | . | 0 | 108 | 99 | 112 | 107 | 113
Oc1ccccc1Nc1nc(NCC2CCCO2)c2ccccc2n1 (stereo not drawn) | 3 | 41* | 89 | 99 | 96 | 21 | 96* | 2 | 100 | 105 | 103 | 101 | 104
CCN1C(=O)/C(=C/N2CCc3ccccc3C2)SC1=S | . | . | . | . | . | . | . | 2 | 99 | 99 | 99 | 97 | 102
CN(C)CCC(O)(c1ccccc1)c1ccccc1 | 13 | 107 | 141 | 115 | 105 | 13 | . | . | . | . | . | . | .
O=C(c1cc(-c2ccco2)nc2ccccc12)N1CCN(c2ccc(F)cc2)CC1 | 12 | 94 | 90 | 99 | 97 | 5 | . | . | . | . | . | . | .
